In PubChem BioAssay AID1159580 (chemical genetic matrix, 2015):
Out of some 5,500 compounds screened, about 2,000 (36%) were called active. About 18% were inconclusive and are not listed. Some of the results follow. Unmarked numbers belong to inactive results. No stated cut-off is given here; in the data, active means normalized growth mostly below about 0.91 (no sharp cut-off); inconclusive means no clear call, values can overlap the other calls; inactive means mostly above about 0.92.

Assay: chemical genetic growth profiling, strain panel (AID 1159580);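 further: tested at 20 µM; growth read once vehicle control cultures reached saturation at 30 °C; 1 = growth at the plate median or of vehicle wells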
Settings: growth OD

Molecule `COC(=O)c1c(OC)cc2c(c1C)Oc1c(Cl)c(O)c(Cl)c(C)c1C(=O)O2` has a normalized growth (S. cerevisiae deletion strains, locus YJR075W, strain HOC1, stronger effect = lower value) of 0.893, a normalized growth (S. cerevisiae deletion strains, locus YKL009W, strain mrt4, stronger effect = lower value) of 0.975 and a normalized growth (S. cerevisiae deletion strains, locus YKL068W, stronger effect = lower value) of 0.976. For the same molecule, the normalized growth (S. cerevisiae deletion strains, locus YKL085W, strain MDH1 (second series), stronger effect = lower value) was 0.979, the normalized growth (S. cerevisiae deletion strains, locus YKL085W, strain MDH1, stronger effect = lower value) was 0.979 and the normalized growth (S. cerevisiae deletion strains, locus YKL160W, strain elf1, stronger effect = lower value) was 0.993. The normalized growth (S. cerevisiae deletion strains, locus YKL190W, strain CNB1, stronger effect = lower value) was 0.911 (active), the normalized growth (S. cerevisiae deletion strains, locus YKR001C, strain vps1, stronger effect = lower value) was 0.949 and the normalized growth (S. cerevisiae deletion strains, locus YKR026C, strain gcn3, stronger effect = lower value) was 0.977. It also gave a normalized growth (S. cerevisiae deletion strains, locus YKR091W, strain srl3, stronger effect = lower value) of 0.986, a normalized growth (S. cerevisiae deletion strains, locus YLL001W, strain dnm1, stronger effect = lower value) of 0.979 and a normalized growth (S. cerevisiae deletion strains, locus YLL026W, stronger effect = lower value) of 0.983. It also gave a normalized growth (S. cerevisiae deletion strains, locus YLL041C, strain sdh2, stronger effect = lower value) of 0.978, a normalized growth (S. cerevisiae deletion strains, locus YLR027C, strain aat2, stronger effect = lower value) of 0.991 and a normalized growth (S. cerevisiae deletion strains, locus YLR039C, strain RIC1, stronger effect = lower value) of 0.796. The normalized growth (S. cerevisiae deletion strains, locus YLR058C, strain SHM2, stronger effect = lower value) was 0.919, the normalized growth (S. cerevisiae deletion strains, locus YLR102C, strain apc9, stronger effect = lower value) was 0.927 and the normalized growth (S. cerevisiae deletion strains, locus YLR113W, strain HOG1, stronger effect = lower value) was 0.968. For the same molecule, the normalized growth (S. cerevisiae deletion strains, locus YLR221C, strain rsa3, stronger effect = lower value) was 0.982, the normalized growth (S. cerevisiae deletion strains, locus YLR258W, strain gsy2, stronger effect = lower value) was 0.992 and the normalized growth (S. cerevisiae deletion strains, locus YLR262C, strain YPT6 (second series), stronger effect = lower value) was 0.927. It also gave a normalized growth (S. cerevisiae deletion strains, locus YLR262C, strain YPT6, stronger effect = lower value) of 0.795, a normalized growth (S. cerevisiae deletion strains, locus YLR268W, strain sec22, stronger effect = lower value) of 0.905 and a normalized growth (S. cerevisiae deletion strains, locus YLR320W, strain mms22, stronger effect = lower value) of 0.964. It also gave a normalized growth (S. cerevisiae deletion strains, locus YLR330W, strain CHS5, stronger effect = lower value) of 0.929, a normalized growth (S. cerevisiae deletion strains, locus YLR342W, strain FKS1 (second series), stronger effect = lower value) of 0.927 and a normalized growth (S. cerevisiae deletion strains, locus YLR342W, strain FKS1, stronger effect = lower value) of 0.986. It also gave a normalized growth (S. cerevisiae deletion strains, locus YLR357W, strain rsc2, stronger effect = lower value) of 1.05, a normalized growth (S. cerevisiae deletion strains, locus YLR370C, strain arc18, stronger effect = lower value) of 0.984 and a normalized growth (S. cerevisiae deletion strains, locus YLR371W, strain rom2, stronger effect = lower value) of 0.976. For the same molecule, the normalized growth (S. cerevisiae deletion strains, locus YLR384C, strain iki3, stronger effect = lower value) was 0.994, the normalized growth (S. cerevisiae deletion strains, locus YLR418C, strain cdc73, stronger effect = lower value) was 0.863 and the normalized growth (S. cerevisiae deletion strains, locus YML016C, strain PPZ1, stronger effect = lower value) was 0.936. It also gave a normalized growth (S. cerevisiae deletion strains, locus YML032C, strain rad52, stronger effect = lower value) of 0.96, a normalized growth (S. cerevisiae deletion strains, locus YML120C, strain ndi1, stronger effect = lower value) of 0.973 and a normalized growth (S. cerevisiae deletion strains, locus YML124C, strain tub3, stronger effect = lower value) of 0.945. It also gave a normalized growth (S. cerevisiae deletion strains, locus YMR058W, strain fet3, stronger effect = lower value) of 0.982, a normalized growth (S. cerevisiae deletion strains, locus YMR078C, strain ctf18, stronger effect = lower value) of 0.935 and a normalized growth (S. cerevisiae deletion strains, locus YMR125W, strain sto1, stronger effect = lower value) of 1.01. For the same molecule, the normalized growth (S. cerevisiae deletion strains, locus YMR129W, stronger effect = lower value) was 1.01, the normalized growth (S. cerevisiae deletion strains, locus YMR205C, strain PFK2, stronger effect = lower value) was 0.989 and the normalized growth (S. cerevisiae deletion strains, locus YMR223W, strain ubp8, stronger effect = lower value) was 0.947. The normalized growth (S. cerevisiae deletion strains, locus YMR231W, strain pep5, stronger effect = lower value) was 0.993, the normalized growth (S. cerevisiae deletion strains, locus YMR263W, strain SAP30, stronger effect = lower value) was 0.882 (active) and the normalized growth (S. cerevisiae deletion strains, locus YMR307W, strain GAS1, stronger effect = lower value) was 0.869. For the same molecule, the normalized growth (S. cerevisiae deletion strains, locus YNL067W, strain RPL9B, stronger effect = lower value) was 0.895, the normalized growth (S. cerevisiae deletion strains, locus YNL071W, strain lat1, stronger effect = lower value) was 0.982 and the normalized growth (S. cerevisiae deletion strains, locus YNL128W, strain TEP1, stronger effect = lower value) was 0.89. For the same molecule, the normalized growth (S. cerevisiae deletion strains, locus YNL153C, strain GIM3, stronger effect = lower value) was 0.909, the normalized growth (S. cerevisiae deletion strains, locus YNL183C, strain NPR1, stronger effect = lower value) was 0.9 and the normalized growth (S. cerevisiae deletion strains, locus YNL209W, strain ssb2, stronger effect = lower value) was 0.996. The normalized growth (S. cerevisiae deletion strains, locus YNL233W, strain BNI4, stronger effect = lower value) was 0.938, the normalized growth (S. cerevisiae deletion strains, locus YNL248C, strain rpa49, stronger effect = lower value) was 1.02 and the normalized growth (S. cerevisiae deletion strains, locus YNL250W, strain rad50, stronger effect = lower value) was 0.986. The normalized growth (S. cerevisiae deletion strains, locus YNL271C, strain bni1, stronger effect = lower value) was 0.985, the normalized growth (S. cerevisiae deletion strains, locus YNL298W, strain CLA4, stronger effect = lower value) was 0.977 and the normalized growth (S. cerevisiae deletion strains, locus YNL307C, strain MCK1, stronger effect = lower value) was 0.838 (active). The normalized growth (S. cerevisiae deletion strains, locus YNL322C, strain KRE1 (second series), stronger effect = lower value) was 0.997, the normalized growth (S. cerevisiae deletion strains, locus YNL322C, strain KRE1, stronger effect = lower value) was 0.937 and the normalized growth (S. cerevisiae deletion strains, locus YNR049C, strain mso1, stronger effect = lower value) was 0.994. For the same molecule, the normalized growth (S. cerevisiae deletion strains, locus YNR052C, strain pop2, stronger effect = lower value) was 0.948, the normalized growth (S. cerevisiae deletion strains, locus YOL006C, strain TOP1, stronger effect = lower value) was 0.757 and the normalized growth (S. cerevisiae deletion strains, locus YOL012C, strain htz1) was 0.865. The normalized growth (S. cerevisiae deletion strains, locus YOL147C, strain pex11, stronger effect = lower value) was 0.946, the normalized growth (S. cerevisiae deletion strains, locus YOR001W, strain rrp6, stronger effect = lower value) was 1.01 and the normalized growth (S. cerevisiae deletion strains, locus YOR061W, strain CKA2, stronger effect = lower value) was 0.892. The normalized growth (S. cerevisiae deletion strains, locus YOR069W, strain VPS5, stronger effect = lower value) was 0.953, the normalized growth (S. cerevisiae deletion strains, locus YOR070C, strain gyp1, stronger effect = lower value) was 0.984 and the normalized growth (S. cerevisiae deletion strains, locus YOR080W, strain dia2, stronger effect = lower value) was 0.992. The normalized growth (S. cerevisiae deletion strains, locus YOR083W, strain WHI5, stronger effect = lower value) was 0.997, the normalized growth (S. cerevisiae deletion strains, locus YOR106W, strain vam3, stronger effect = lower value) was 1.01 and the normalized growth (S. cerevisiae deletion strains, locus YOR136W, strain idh2, stronger effect = lower value) was 0.943. It also gave a normalized growth (S. cerevisiae deletion strains, locus YOR144C, strain elg1, stronger effect = lower value) of 0.947, a normalized growth (S. cerevisiae deletion strains, locus YOR184W, strain ser1, stronger effect = lower value) of 0.918 and a normalized growth (S. cerevisiae deletion strains, locus YOR231W, strain MKK1, stronger effect = lower value) of 0.927. The normalized growth (S. cerevisiae deletion strains, locus YOR265W, strain rbl2, stronger effect = lower value) was 0.989, the normalized growth (S. cerevisiae deletion strains, locus YOR270C, strain vph1, stronger effect = lower value) was 0.927 and the normalized growth (S. cerevisiae deletion strains, locus YOR290C, strain snf2, stronger effect = lower value) was 0.995. The normalized growth (S. cerevisiae deletion strains, locus YOR316C, strain cot1, stronger effect = lower value) was 0.933, the normalized growth (S. cerevisiae deletion strains, locus YPL051W, strain arl3, stronger effect = lower value) was 0.98 and the normalized growth (S. cerevisiae deletion strains, locus YPL055C, strain LGE1, stronger effect = lower value) was 0.864. For the same molecule, the normalized growth (S. cerevisiae deletion strains, locus YPL078C, strain atp4, stronger effect = lower value) was 0.982, the normalized growth (S. cerevisiae deletion strains, locus YPL106C, strain sse1, stronger effect = lower value) was 1.03 and the normalized growth (S. cerevisiae deletion strains, locus YPL240C, strain hsp82, stronger effect = lower value) was 0.979. The normalized growth (S. cerevisiae deletion strains, locus YPL241C, strain CIN2, stronger effect = lower value) was 0.913 (active), the normalized growth (S. cerevisiae deletion strains, locus YPL256C, strain CLN2, stronger effect = lower value) was 0.938 and the normalized growth (S. cerevisiae deletion strains, locus YPR119W, strain clb2, stronger effect = lower value) was 0.937. The normalized growth (S. cerevisiae deletion strains, locus YPR141C, strain kar3, stronger effect = lower value) was 0.968, the normalized growth (S. cerevisiae deletion strains, locus YPR163C, strain tif3, stronger effect = lower value) was 0.901 (active) and the normalized growth (S. cerevisiae deletion strains, locus YPR167C, strain met16, stronger effect = lower value) was 0.927. It also gave a normalized growth (S. cerevisiae deletion strains, strain wtn01, stronger effect = lower value) of 0.936 and a normalized growth (S. cerevisiae strains, strain wild type, stronger effect = lower value) of 0.915.
